Laboratory results from PubChem BioAssay (Tox21).
Records with an inconclusive call do not appear. Active and inactive are the calls of the source. Unless noted, calls follow the shape of the full dose curve.

Tests used:
[1] = Nuclear factor erythroid 2-related factor 2/antioxidant responsive element (Nrf2/ARE) small molecule agonists: qHTS cell viability counter screen in human keratinocytes (AID 1919968; active = well fitted curve in the direction sought with a large enough effect in the repeat runs; an effect the other way counts as inactive or inconclusive; also: nearly all actives have a fitted effect of over 55% in size)
How it was run: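 Stably transfected HaCaT (KeratinoSens), 1,500/well. Test agents in DMSO were applied for 23 h, 37 C/5% CO2. CellTiter-Fluor was incubated 1 h before the fluorescence read.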

[2] = Nuclear factor erythroid 2-related factor 2/antioxidant responsive element (Nrf2/ARE) small molecule agonists: luciferase reporter gene qHTS assay in human keratinocytes (AID 1919969); also: nearly all actives have a fitted effect of over 35% in size
[3] = biological target: Gonadotropin-releasing hormone receptor (Homo sapiens) (UniProt P30968); test: Human gonadotropin-releasing hormone receptor (GnRHR) small molecule agonists, calcium flux assay in GnRHR-HEK293 cells (AID 1920063); also: nearly all actives have a fitted effect of over 35% in size
How it was run: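 Stable human GnRHR HEK293 line. 18 h plating, then calcium dye for 1 h at 37 C. Agonist-mode compound addition from DMSO stocks; fluorescence monitored 3 min.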

[4] = biological target: KiSS-1 receptor (Homo sapiens) (UniProt Q969F8); test: Human kisspeptin (KISS1R) small molecule agonists, calcium flux assay in KISS1R-HEK293 cells (AID 1920064; active = well fitted curve in the direction sought with a large enough effect in the repeat runs; an effect the other way counts as inactive or inconclusive)
How it was run: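 After overnight (18 h) culture at 37 C/5% CO2, human KISS1R-HEK293 cells received calcium dye for 1 h, then test compound; emission at 540 nm (excitation 480 nm) was tracked for 3 min.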

[5] = G protein-coupled receptor (GPCR) small molecule agonists, calcium flux assay: HEK293 wild type cell line counter screen (AID 1920065)
How it was run: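 Following 18 h incubation at 37 C/5% CO2, plates got calcium dye for 1 h; compounds, ATP or DMSO were then pinned in and fluorescence followed kinetically (480/540 nm).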

[6] = p53 small molecule agonists, cell-based qHTS assay with human liver microsomes (AID 1963577);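 also: p53 response element beta-lactamase reporter cells with liver microsomes plus NADPH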
How it was run: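 Reporter activation was measured by LiveBLAzer fluorescence intensity in p53RE-bla cells, which had been exposed to compounds for 16 h at 37 C alongside 0.5 mg/mL human liver microsomes and 0.5 mg/mL NADPH (final concentrations).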

[7] = p53 small molecule agonists, cell-based qHTS assay with rat liver microsomes (AID 1963578)
How it was run: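 Compound in DMSO added to p53RE-bla cells 5 h post-plating; rat microsomes/NADPH 0.5 mg/mL final; 16 h, 37 C; LiveBLAzer 2 h RT.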

[8] = p53 small molecule agonists, cell-based qHTS assay with human liver microsomes: qHTS cell viability counter screen (AID 1963579); also: nearly all actives have a fitted effect of over 45% in size
How it was run: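 HLM-supplemented (0.5 mg/mL final) and NADPH-supplemented (0.5 mg/mL final) p53RE-bla cultures, 4,000 cells per well, were dosed with compounds in DMSO for 16 h at 37 C; luminescent ATP detection (CellTiter-Glo, 30 min, room temperature) quantified surviving cells.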

[9] = p53 small molecule agonists, cell-based qHTS assay with rat liver microsomes: qHTS cell viability counter screen (AID 1963580); also: nearly all actives have a fitted effect of over 45% in size
How it was run: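 Cytotoxicity counter screen: intracellular ATP measured by CellTiter-Glo luminescence in the same wells as the beta-lactamase reporter read, on HCT-116 p53RE-bla cells exposed 16 h at 37 C to compounds with rat liver microsomes and NADPH, each 0.5 mg/mL final.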

[10] = p53 small molecule agonists, cell-based qHTS assay: qHTS cell viability counter screen (AID 1963581); also: nearly all actives have a fitted effect of over 45% in size
How it was run: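 qHTS counter screen: 16 h compound exposure at 37 C of p53RE-bla HCT-116 cells (4,000 per well, seeded 5 h prior), cell viability by ATP luminescence.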

[11] = p53 small molecule agonists, cell-based qHTS assay (AID 1963582; active = well fitted activation curve with a large enough effect in the signal ratio in the repeat runs, not every such curve was filed as active; the % refers to the signal ratio)
How it was run: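 Measured: fluorescence from cleaved LiveBLAzer substrate. System: p53RE-bla cells, 16 h compound treatment at 37 C, 2 h substrate step at room temperature.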

[12] = biological target: 5-hydroxytryptamine receptor 2A (Homo sapiens) (UniProt P28223); test: 5-hydroxytryptamine receptor 2A (HTR2A) small molecule antagonists, cell-based qHTS assay (AID 1963586); also: nearly all actives have a fitted effect of over 45% in size
How it was run: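 CHO cells stably expressing human HTR2A were plated for 18 h at 37 C, then loaded with calcium dye for 1 h. Compounds were preincubated 5 min at room temperature before DOI (4 nM solution) was added. Kinetic fluorescence was read for 3 min.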

[13] = biological target: 5-hydroxytryptamine receptor 2A (Homo sapiens) (UniProt P28223); test: 5-hydroxytryptamine receptor 2A (HTR2A) small molecule agonists, cell-based qHTS assay (AID 1963587); also: nearly all actives have a fitted effect of over 30% in size
How it was run: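 CHO cells stably expressing human HTR2A, plated 18 h, loaded with calcium dye 1 h at 37 C. Agonist mode: compounds added and intracellular calcium fluorescence recorded kinetically for 2 min at 1 sec intervals.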

[14] = cAMP Responsive Elements (CRE) small molecule agonists, cell-based qHTS assay (AID 1963590)
How it was run: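 Test agents in DMSO were incubated 3 h at 37 C/5% CO2 with CRE-bla HEK 293T cells seeded 18 h earlier; LiveBLAzer B/G FRET substrate was added and read after 2 h at room temperature.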

[15] = cAMP Responsive Elements (CRE) small molecule antagonists, cell-based qHTS assay (AID 1963591; active = well fitted inhibition curve with a large enough effect in the signal ratio in the repeat runs, not every such curve was filed as active; the % refers to the signal ratio)
How it was run: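 Reporter line CRE-bla HEK 293T in dialyzed-FBS DMEM; cells preincubated 18 h, treated 3 h with compound plus NKH477 (0.25 uM final); LiveBLAzer FRET, 2 h RT.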

[16] = biological target: Beta-2 adrenergic receptor (Homo sapiens) (UniProt P07550); test: Adrenergic beta2 receptor (ADRB2) small molecule antagonists, cell-based qHTS assay (AID 1963592); also: series mostly up to about 92 µM; nearly all actives have a fitted effect of over 50% in size
How it was run: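 Assay format: CHO-ADRB2 cells, 18-20hr seeding at 37C/5% CO2, then compound plus 1nM isoproterenol agonist mix for 0.5hr RT. Homogeneous time-resolved fluorescence cAMP detection after 1hr, expressed as 665/615 nm ratio.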

[17] = biological target: Beta-2 adrenergic receptor (Homo sapiens) (UniProt P07550); test: Adrenergic beta2 receptor (ADRB2) small molecule agonists, cell-based qHTS assay (AID 1963593);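 also: CHO cells stably overexpressing human ADRB2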
How it was run: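 CHO cells stably over-expressing ADRB2 were plated overnight at 37C, then dosed with compounds plus a stimulation mix containing 100uM IBMX and 25uM Ro-20-1724 for 0.5hr at room temperature. cAMP was measured by HTRF competition, 1hr.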

[18] = biological target: D(2) dopamine receptor (Homo sapiens) (UniProt P14416); test: Dopamine D2 receptor (DRD2) small molecule agonists, cell-based qHTS assay (AID 1963594); also: nearly all actives have a fitted effect of over 35% in size
How it was run: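 HEK293 cells stably expressing human DRD2, pre-treated with PDE inhibitor Ro20-1724 (0.1 mM final) and compound 10 min at room temperature, then stimulated with NKH477 (200nM […]) for 30 min. cAMP read by HTRF (665/620 nm).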

[19] = biological target: D(2) dopamine receptor (Homo sapiens) (UniProt P14416); test: Dopamine D2 receptor (DRD2) small molecule antagonists, cell-based qHTS assay (AID 1963595; active = well fitted inhibition curve with a large enough effect in the signal ratio in the repeat runs, with a control signal flat; the % refers to the signal ratio)
How it was run: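 Cells were plated and grown for 24 h at 37 °C. Ro20-1724 (0.1 mM final) went in first, then compound for 10 min. NKH477 (200 nM) with quinpirole (12 nM) followed for 30 min at RT, then HTRF detection reagents for 1 h.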

[20] = biological target: Muscarinic acetylcholine receptor M1 (Homo sapiens) (UniProt P11229); test: Cholinergic receptor muscarinic 1 (CHRM1) small molecule antagonists, cell-based qHTS assay (AID 1963588); also: nearly all actives have a fitted effect of over 40% in size
How it was run: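 Compounds were tested at 15 concentrations in three independent runs. Dye-loaded CHRM1-CHO cells were exposed 5 min at room temperature before stimulation by acetylcholine added at 50nM. Intracellular calcium was read kinetically on FDSS for 3 min.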

Measured: Potency

Chain of 5-hydroxytryptamine receptor 2A (Homo sapiens) (P28223 whole entry, looked up): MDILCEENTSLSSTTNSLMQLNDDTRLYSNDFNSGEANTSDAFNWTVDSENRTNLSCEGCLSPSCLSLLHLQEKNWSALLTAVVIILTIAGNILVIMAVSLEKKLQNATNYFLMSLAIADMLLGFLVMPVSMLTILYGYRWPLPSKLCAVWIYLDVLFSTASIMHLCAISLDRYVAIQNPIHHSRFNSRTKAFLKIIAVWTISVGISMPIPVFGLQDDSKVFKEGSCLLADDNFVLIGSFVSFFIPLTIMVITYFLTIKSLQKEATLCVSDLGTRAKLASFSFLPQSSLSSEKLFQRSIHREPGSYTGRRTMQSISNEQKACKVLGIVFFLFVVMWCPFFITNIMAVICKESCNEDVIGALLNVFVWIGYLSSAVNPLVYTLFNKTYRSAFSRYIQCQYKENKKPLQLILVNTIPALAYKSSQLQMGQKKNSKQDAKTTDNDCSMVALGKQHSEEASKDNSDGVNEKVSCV
Chain of Gonadotropin-releasing hormone receptor (Homo sapiens) (P30968 whole entry, looked up): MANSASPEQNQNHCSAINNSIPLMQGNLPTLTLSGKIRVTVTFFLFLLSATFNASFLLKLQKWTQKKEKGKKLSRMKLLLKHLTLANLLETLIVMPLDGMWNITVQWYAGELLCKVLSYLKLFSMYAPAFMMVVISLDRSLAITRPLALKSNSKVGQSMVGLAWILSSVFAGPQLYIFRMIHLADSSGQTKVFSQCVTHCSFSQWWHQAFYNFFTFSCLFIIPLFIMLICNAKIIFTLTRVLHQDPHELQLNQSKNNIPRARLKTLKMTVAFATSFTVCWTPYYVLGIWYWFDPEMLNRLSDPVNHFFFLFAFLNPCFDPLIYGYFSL
Chain of Muscarinic acetylcholine receptor M1 (Homo sapiens) (P11229 whole entry, looked up): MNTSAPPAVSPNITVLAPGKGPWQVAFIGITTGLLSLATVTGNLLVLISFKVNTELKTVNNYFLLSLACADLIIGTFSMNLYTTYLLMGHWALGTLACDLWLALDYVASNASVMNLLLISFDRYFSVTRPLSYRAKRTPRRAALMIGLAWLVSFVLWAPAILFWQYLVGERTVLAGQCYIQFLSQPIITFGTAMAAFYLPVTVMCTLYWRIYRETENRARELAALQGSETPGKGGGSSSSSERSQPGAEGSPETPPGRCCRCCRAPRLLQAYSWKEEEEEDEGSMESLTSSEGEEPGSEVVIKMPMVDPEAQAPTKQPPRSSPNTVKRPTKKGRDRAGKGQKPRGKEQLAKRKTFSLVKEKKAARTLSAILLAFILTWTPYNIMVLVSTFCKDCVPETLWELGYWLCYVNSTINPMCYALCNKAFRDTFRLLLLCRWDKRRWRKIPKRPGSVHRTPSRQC
Chain of KiSS-1 receptor (Homo sapiens) (Q969F8 whole entry, looked up): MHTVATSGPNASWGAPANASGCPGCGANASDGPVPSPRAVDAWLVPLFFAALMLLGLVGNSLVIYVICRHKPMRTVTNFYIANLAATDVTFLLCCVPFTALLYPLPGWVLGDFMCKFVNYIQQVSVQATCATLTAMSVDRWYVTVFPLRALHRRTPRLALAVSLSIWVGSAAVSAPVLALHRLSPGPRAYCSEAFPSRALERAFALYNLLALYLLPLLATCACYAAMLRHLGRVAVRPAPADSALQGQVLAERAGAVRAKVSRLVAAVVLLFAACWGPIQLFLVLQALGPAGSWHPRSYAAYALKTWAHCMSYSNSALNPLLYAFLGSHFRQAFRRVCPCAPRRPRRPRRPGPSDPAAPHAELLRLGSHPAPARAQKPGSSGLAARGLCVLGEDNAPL
Chain of D(2) dopamine receptor (Homo sapiens) (P14416 whole entry, looked up): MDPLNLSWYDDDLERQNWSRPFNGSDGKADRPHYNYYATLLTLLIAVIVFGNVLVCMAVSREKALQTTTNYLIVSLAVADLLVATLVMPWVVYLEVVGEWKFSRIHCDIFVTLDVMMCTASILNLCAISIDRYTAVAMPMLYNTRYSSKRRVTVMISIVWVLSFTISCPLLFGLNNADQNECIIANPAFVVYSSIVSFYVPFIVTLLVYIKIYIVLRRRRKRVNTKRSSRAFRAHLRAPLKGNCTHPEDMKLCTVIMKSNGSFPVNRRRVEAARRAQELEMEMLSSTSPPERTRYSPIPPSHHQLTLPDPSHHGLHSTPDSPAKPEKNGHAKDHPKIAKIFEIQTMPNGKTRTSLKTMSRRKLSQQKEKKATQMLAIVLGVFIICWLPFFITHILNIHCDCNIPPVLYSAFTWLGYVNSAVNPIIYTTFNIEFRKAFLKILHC
Chain of Beta-2 adrenergic receptor (Homo sapiens) (P07550 whole entry, looked up): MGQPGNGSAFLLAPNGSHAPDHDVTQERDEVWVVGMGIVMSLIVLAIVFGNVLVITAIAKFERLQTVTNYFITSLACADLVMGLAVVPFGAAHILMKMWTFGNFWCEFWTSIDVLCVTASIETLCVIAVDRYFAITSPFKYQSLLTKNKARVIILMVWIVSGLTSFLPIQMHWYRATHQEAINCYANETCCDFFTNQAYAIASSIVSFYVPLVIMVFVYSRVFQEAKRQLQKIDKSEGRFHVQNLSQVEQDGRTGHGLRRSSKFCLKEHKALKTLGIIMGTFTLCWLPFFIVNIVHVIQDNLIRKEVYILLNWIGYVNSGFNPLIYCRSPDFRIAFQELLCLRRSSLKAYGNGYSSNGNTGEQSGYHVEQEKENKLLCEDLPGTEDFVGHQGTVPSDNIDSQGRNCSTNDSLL

OC[C@H]1O[C@H](O[C@]2(CCl)O[C@H](CCl)[C@@H](O)[C@@H]2O)[C@H](O)[C@@H](O)[C@H]1Cl
not listed: [20]
inactive: all other assays above

CCCCOC(=O)CCCCCCCCC(=O)OCCCC
not listed: [17]
inactive: all other assays above

CCCC(O)C(CC)CO (stereo not given)
not listed: [13]
inactive: all other assays above

CCCCCCCCCCCCCCCC(=O)OC(C)C
not listed: [16] | [17]
inactive: all other assays above

COc1cc([C@H]2Oc3cc([C@H]4Oc5cc(O)cc(O)c5C(=O)[C@@H]4O)ccc3O[C@@H]2CO)ccc1O
not listed: [13] | [14] | [15] | [17]
inactive: all other assays above

Cc1ccc([N+](=O)[O-])cc1S(=O)(=O)O
not listed: [17] | [19] | [20]
inactive: all other assays above

Cc1cccc2ccccc12
not listed: [13] | [17]
inactive: all other assays above

CC(=O)c1nccs1
not listed: [13]
inactive: all other assays above
